In the supplement of paper PMC12632987:

T1: USP38, Q8NB14
T1 chain: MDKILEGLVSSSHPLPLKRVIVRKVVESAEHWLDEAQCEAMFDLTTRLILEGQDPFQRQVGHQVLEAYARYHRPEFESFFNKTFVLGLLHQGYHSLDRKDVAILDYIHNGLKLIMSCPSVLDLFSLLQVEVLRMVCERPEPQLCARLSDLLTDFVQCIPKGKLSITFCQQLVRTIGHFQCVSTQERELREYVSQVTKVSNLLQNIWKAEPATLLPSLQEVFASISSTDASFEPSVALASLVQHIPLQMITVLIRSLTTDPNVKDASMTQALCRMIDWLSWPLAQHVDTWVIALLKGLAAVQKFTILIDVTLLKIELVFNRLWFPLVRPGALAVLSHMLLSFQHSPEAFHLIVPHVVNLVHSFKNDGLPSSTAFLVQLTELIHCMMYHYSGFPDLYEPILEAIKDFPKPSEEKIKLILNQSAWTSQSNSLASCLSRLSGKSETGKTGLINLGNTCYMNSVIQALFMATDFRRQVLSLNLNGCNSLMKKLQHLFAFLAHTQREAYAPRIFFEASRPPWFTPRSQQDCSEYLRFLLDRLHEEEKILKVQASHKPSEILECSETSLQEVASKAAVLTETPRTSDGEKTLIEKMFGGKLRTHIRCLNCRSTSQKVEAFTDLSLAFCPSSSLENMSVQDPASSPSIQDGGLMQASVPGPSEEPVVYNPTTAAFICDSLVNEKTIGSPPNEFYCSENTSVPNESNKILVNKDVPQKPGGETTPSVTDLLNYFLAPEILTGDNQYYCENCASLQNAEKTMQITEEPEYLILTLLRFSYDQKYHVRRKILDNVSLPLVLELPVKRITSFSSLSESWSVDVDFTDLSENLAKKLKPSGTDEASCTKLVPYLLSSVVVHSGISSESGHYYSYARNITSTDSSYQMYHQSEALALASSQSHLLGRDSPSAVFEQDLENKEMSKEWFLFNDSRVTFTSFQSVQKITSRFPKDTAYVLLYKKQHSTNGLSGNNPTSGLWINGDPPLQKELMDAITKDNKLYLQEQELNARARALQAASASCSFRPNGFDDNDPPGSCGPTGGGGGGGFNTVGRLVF


Biological target: UCHL1, P09936
Experiment: median log2 fold change of GCK-ALFA target abundance (FLAG IP / Myc IP barcode read proportion) (log2 ratio); each designed protein is fused to an ALFA-tag nanobody in HEK293 cells to bring the named protein to FLAG-tagged glucokinase (GCK); Myc marks an untargeted standard; higher = target protein stabilised (more abundant)
Conditions: target protein: 3xFLAG-MCP-GCK-ALFA reporter; HEK293 landing pad (RPLP)
Procedure, shortened: (§1)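 An ALFA-nanobody-fused binder library was recombined into HEK293 landing-pad cells and induced with 2 μg mL^−1 doxycycline. Cells were transfected with a plasmid expressing a FLAG-tagged target and a Myc-tagged standard. After 48 h, lysates underwent anti-FLAG and anti-Myc immunoprecipitation, and circular RNA barcodes were reverse transcribed, amplified and sequenced. Target abundance is the per-binder median log2 ratio of FLAG to Myc barcode read proportions. Barcodes needed ≥10^−7 proportion in both replicates, binders ≥3 barcodes per replicate, and a 10^−6 pseudocount was added; the two replicates were pooled.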

Sequence of UCHL1, P09936 (P09936 whole entry, looked up, the tested form may be a part): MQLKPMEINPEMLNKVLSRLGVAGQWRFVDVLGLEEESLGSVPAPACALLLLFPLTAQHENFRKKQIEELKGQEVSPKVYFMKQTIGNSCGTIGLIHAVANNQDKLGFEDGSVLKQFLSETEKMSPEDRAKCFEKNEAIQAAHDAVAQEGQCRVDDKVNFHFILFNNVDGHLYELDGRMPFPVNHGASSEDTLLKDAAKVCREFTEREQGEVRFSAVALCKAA

Binder | median log2 fold change
uchl1_89_7589 (protein) AAAREAAARARLEAVLAKTRAELERLLARLGAPDPEMVAALEALFDAARRALADPETAEAALAETEAAARRLVELAPEEVRASVRLAVGRLVIALEGYRA | 0.16
uchl1_89_7594 (protein) EEERLAAARAYLRRVLAETRARVEAILARLGRPDPALVAAAEAIFEAAELAIEEPERAEEYVARAEEAARQLVELAPPEYRADFRMALGRLINRLRGYAA | 0.173
uchl1_89_7595 (protein) AAERAAAARARLRRVLAATRAELDRLVARMGERDPELLAALEAFFAAAEAALADPSTAAAALAAAEAAAKRAVELAPERYRASFRLALGRLLNALRGYVA | -0.1
uchl1_89_7588 (protein) EEERRRAARERLERVLAATRARLEALLARLGEPDPALVAALEALFAAARRALEDPATAAEALAAAEAAARRLVELAPPEVRASVRLAVGRLVNRLRGYVA | -0.164
uchl1_89_7592 (protein) DAARLAAARARLRRVLERTRARVEAIIARLGRPDPAMVAAAEAVFAAAERAIADPARAAEWVARAEAAARELVALAPPEYRSDFRMALGRLVNALLGYAA | -0.157
uchl1_89_7596 (protein) EEERRAAARARLRRVLAATRAKLEELIARMGERDPELLAELEAFFAAAEAALEDPETAEAALAAAEEHAVRAVELAPEEYRASFRLALGRLLNALLGYVA | -0.537
uchl1_89_7593 (protein) EEARLAAARAKLREVLARTRAAVEAILARLGEPRPELVALLDAIFEAAEKAIADPAKAEEYVEKAEAAAREFVELAPEEFRSDFRMALGRLINRLLGYAA | 0.0394
uchl1_89_7591 (protein) EAERLERARAHLREVLARTRERVEAIIARLGEPDPALVAARERVFAAAERAIADPARAAEYVAEAEAAARELVALAPPEFRSDFRMALGRLINRLLGYAA | 0.0711
uchl1_89_7590 (protein) EEAKAKAARARLERVLAATEAALRRLLARLGAPDPALVAALDALLAAARAALADPATAAAHLAAAEAAARRLVELAPPEVRASVRLATGRLVNALRGYVA | -0.00562

Biological target: T1, USP38, Q8NB14
Experiment: as above
Conditions: target protein: 3xFLAG-MCP-GCK-ALFA reporter; HEK293 landing pad (RPLP)
Procedure, shortened: as §1

Binder | median log2 fold change
usp_38_diff_out_13_133_57 (protein) SAAEERRAEARARLAETEAEVEKLLKEAKAALKAGDIDEAEKKVGEAAGLILEARSDLFALTRDDPELRREIRRRLKELEKELDKLIDEVVEARKKEFLA | 0.0932
usp_38_diff_out_13_93_69 (protein) EREERAEEIVERVERLGEELLKELEAAAADPSTTIEELLDLYSELVRRLVTATQAALAEARELGDEETVERILEISNETLLRLSELTTEALTAKAEAEAA | -0.38
usp_38_diff_out_13_93_67 (protein) DKEEEAKKLLEELKKFAEEKLKELEKLAKDPSVTIEELLEKYSELVSELITKHNEVKKKLDELGDEKTKKEATKITNEALLRMSEITTEALTRKQEEAEA | 0.158
usp_38_diff_out_13_133_61 (protein) SAMEERRKEAREELEKAKKEIEELLKKAEEALKEGDIETAEKYVGEAAGLILDTRSDLMERTKDDPELRKEILKELKELEKKLNELIDKVVKAREEEFLK | 0.145
usp_38_diff_out_11_94_49 (protein) DEEIETNLFLMRYQFSQIVDLALTIDRETAAKVLRLANEAMEILKSGGPLEEVNKKLEEIKKVFNEAAAKSKENTEKLTAEANALLEKAKEYAEKAIKLR | 0.33
usp_38_diff_out_13_133_63 (protein) SAAEERRAAARARLDAAVAEVERLLEEARRALEEGDVERAERYVGEAAGVLVRTRSELMALTRDDPELRREILRRLKELERRLEELIDEVEAARREAFLA | 0.0626
usp_38_diff_out_10_51_1 (protein) SVEEAKKRIEELMKEVEEVFKTGSDGEILRKSLNALNELTEIAKEYPEVKEEVIEAMVRIVELTKPNPELYEDMTFAARFKAATVSDEVAEKVREKIAAL | 0.235
usp_38_diff_out_10_51_3 (protein) SREEEAERLLEEMEELVEKIKTSDLKTATAYFYQLINLTARLEALDPSYAERALELLKEAAKELLEKGGDKEDIIFALRFKAAATGSKVLEKAAEYVEKL | 0.18
usp_38_diff_out_13_133_62 (protein) SAAEERRKEALKELEETEKKIEELLKKAKEALKEGKIEEAEKYVGEAAGLILKARSDLMAKTKDDPELRKEILKRLKELEKKLNELIDEVNEALKKKFLE | 0.147
usp_38_diff_out_13_133_54 (protein) AAAEARREEARRLLEEAEKEIEKLLKEAEKALEEGNIDKAYEYVAKAAGLLLETRDRLFDLTRDDPELRREVLKRLKELEKKLNELIDKVEAAERERFLA | -0.102
usp_38_diff_out_13_43_66 (protein) LEEEAEKVLKELDETLGEIYNLSLELRDKIRESDPETAKKLVEIKKRLDEVGNELADARRDLEIALISGEGLEEAIKKGKEKIEKAKKTIKEAKEELEKL | 0.341
usp_38_diff_out_13_133_51 (protein) AAKEEALAAAQARFDALLADAQAAIDAAEAALAAGDLDAAWAAVGRAAGLLREAREHRTRELRDDPAAYAAAQARLDAVEKRLNAVIDRVAAAERARFLA | 0.142
usp_38_diff_out_10_51_2 (protein) SVEEAREEIEELLEEVEEVFKTGSLDEQLRAGLNALNRLREIALEYPEVEEEVIEAMVRIVELAKPNPELYEDMKFAARFKAATVNDEVAERVRERIDAL | 0.0864
usp_38_diff_out_13_133_53 (protein) AAAEARRARALALLEEAEARVEKLIKEAEKALKEGKIDEARKYVAEAAGTLLRTRDELFDLTADDPELRREVLRRLKELTKRLDKVIDKVEKAERERFLA | 0.000412
usp_38_diff_out_13_133_56 (protein) SMAEKKREEAKKLLEETKKKVEKLLEEAEKALKEGDVEKAWEKVGEAAGTLLKARDELTDLTEDDPELRKEVLKELKKLEEKLNKLIDKVEKALREEFLK | -0.0894
usp_38_diff_out_13_133_55 (protein) AAAEAARAEAEALLAETEKRVEELLKKAKEALKAGDVETAEKYVGEAAGTLLEARDRLSDLTADDPELRREVLKRLKELEEKLNELIDEVEKALREEFLK | 0.299
usp_38_diff_out_13_133_60 (protein) SAAEERRAEARRRLEEAEERVKALLKEAKAALKAGKIDEARKKVGEAAGVIVDTRSDLMALTRDDPELRREILKRLKELEKELDKLIDEVVKAEEEAFLA | -0.0799
usp_38_diff_out_13_43_64 (protein) LREKAEKALAEADAALGRAYAVSRELRDKMREVNPEDAKKLLKARKKLDEVGNALADARAALETAMILGEGVEEAIPKVQAAVAKLKAAIEEAEKLLKEV | -0.253
usp_38_diff_out_13_43_65 (protein) LREEAEKALAEADKALGEAYKLSQEIRDKIRESDPETAKKLVKLRKELDDAGNALADARVALELALHSGEGVEEAIAATRAAIAALKKKIAEAKKELAAL | 0.148
usp_38_diff_out_13_133_59 (protein) SAAEERRREAERRLAEAERRIRELLEKAKKALEEGDIDEAERYVGEAAGIILRTRSDLMALTRDDPELRRRILRRLKELEEELNELIDEVVEAEKKRFLA | 0.136
usp_38_diff_out_13_133_52 (protein) AEEEEELKRRKEEFDKLIAEARKAIKDAKAALAAGDLDAAWAAAGKAAGLLMKAREHRTEKLRDDPELYEEAKKKLDEVEKELNEVIDAIVAAERERFLA | 0.302
usp_38_diff_out_13_133_50 (protein) SMEEEEKKEALKKFEELIKEAREAIEKAKKALEEGDLDKAWEYLGKAAGLLMEARELRTRELRDDPELYKEAKKKLEEVEKELNEVIDKVVEAEEKAFLA | 0.322
usp_38_diff_out_13_133_58 (protein) SAAEERRKKALERLEEAEKKVEELLKKAEEALKEGKIEEASKYVGEAAGIIVKTRSDLMALTKDDPELRKEILKRLKELEKKLNELIDKVVEAEKKKFLA | 0.217
